Screening results (PubChem BioAssay)
aDG glyco up: increases alpha dystroglycan glycosylation; Pro5-aDG cells, alpha-DG glycosylation AlphaScreen (IIH6); 0% Pro5, 100% B10-LARGE cell signal; activation, % at 10 µM; hit rate 0.22% among 360,000; AID 624168;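 active = activation of at least 8% versus controls, or a plate z-score of at least 8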;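 also: Pro5 are CHO cells carrying HIG-tagged alpha-DG that lacks glycosylation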
ADAM10 inh: ADAM10 inhibition, QFRET primary screen. inhibition, % at 7 µM. hit rate 0.62% among 370,000. O14672. recombinant ADAM10, EDANS/DABCYL FRET peptide cleavage, 3 h. AID 720582;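 active = inhibition above a per-campaign cutoff equal to the mean of compounds falling between control-based bounds plus 3 SD, cut at about 20% in these data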
NR3A LBD binder: NR3A (human) ligand-binding domain modulation. NR3A LBD differential scanning fluorimetry, Tm shift; 0% = protein alone, 100% = glycine-bound protein. hit rate 2.5% among 340,000. AID 1259313. Tm shift relative to glycine control, % at 25 µM;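 active = melting temperature shift of at least 10% of the positive control shift, at one fixed dose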
FAS-TE inh: blocks the thioesterase domain of human fatty acid synthase. hit rate 0.67% among 360,000. inhibition, % at 15 µM. AID 602261. recombinant FAS-TE, OMFH fluorogenic substrate, fluorescence endpoint;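 active = compounds whose normalised, plate-corrected inhibition of enzyme fluorescence in the single-dose primary screen is 50% or more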
ADAM17 inh: inhibits human ADAM17; P78536; recombinant ADAM17, EDANS/DABCYL FRET peptide cleavage; inhibition, % at 6.95 µM; hit rate 0.83% among 370,000;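 active = inhibition above the mean of compounds lying between control limits plus 3 SD, set per campaign, cut at about 8.5% in these data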
ADAM10 confirm: human ADAM10 inhibition, confirmation; ADAM10 QFRET peptide cleavage, EDANS fluorescence; hit rate 1% among 2,100; shares compounds with ADAM10 inh; inhibition, % at 6.95 µM;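 active = inhibition above about 20% chosen separately for each screening run, limit read from the data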
ADAM17 counter: ADAM17 inhibition, counter-screen for ADAM10 exosite hits. shares compounds with ADAM10 inh. ADAM17 QFRET peptide cleavage, EDANS fluorescence. inhibition, % at 6.95 µM. hit rate 0.5% among 2,100;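 active = mean triplicate inhibition above the solvent-only control wells' mean plus 3 SD, cut at about 12% in these data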
ADAM10 counter: ADAM10 inhibition, counter-screen for ADAM17 exosite hits. shares compounds with ADAM17 inh. recombinant ADAM10, EDANS/DABCYL FRET peptide cleavage, 3 h. inhibition, % at 6.95 µM. hit rate 47% among 2,900;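 active = mean inhibition over the triplicate runs exceeds the activity threshold set in the earlier primary screen, cut at about 20% in these data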
ADAM17 confirm: human ADAM17 inhibition, confirmation; recombinant ADAM17, EDANS/DABCYL QFRET peptide cleavage; hit rate 65% among 2,900; shares compounds with ADAM17 inh; AID 743257; inhibition, % at 6.95 µM;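 active = mean inhibition across replicates above the hit cutoff set in the primary screen, cut at about 8.5% in these data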
A number is an active result; 0 = inactive; - = not tested or not shown. In the library only some 4% were active in any assay of this set; here they are far more common.

SMILES	aDG glyco up	ADAM10 inh	NR3A LBD binder	FAS-TE inh	ADAM17 inh	ADAM10 confirm	ADAM17 counter	ADAM10 counter	ADAM17 confirm
O=c1cc(NS(=O)(=O)c2ccccc2)nc(SCc2ccc(Cl)cc2)[nH]1	0	20	20	0	11	0	0	25	14
N/C(=N\O)c1ccc(Oc2ccccc2Cl)c([N+](=O)[O-])c1	0	0	0	0	0	-	-	-	-
C=CC[C@H](CC(=O)N(CCO)Cc1ccccc1)C(=O)N[C@H](COC(=O)[C@@H](CC=C)Cc1ccc(F)cc1)Cc1c[nH]c2ccccc12	0	26.8	0	0	14.8	0	0	41.3	23.3
COc1cccc(/C=N/n2c(=O)[nH]c3ccccc32)c1OC	0	0	0	0	0	-	-	-	-
Cc1ccccc1OCC(=O)OCC(=O)NCc1ccc2c(c1)OCO2	0	0	0	0	0	-	-	-	-
Cc1ccc(Sc2ccc(/C=N/O)cc2[N+](=O)[O-])cc1	0	27	0	0	9.7	0	0	27	15
CC(=O)Nc1cccc(-c2ccnc3c2CC(C)(C(=O)Nc2cccc(C(F)(F)F)c2)O3)c1 (stereo not given)	0	21.4	-	0	8.7	0	0	0	10.3
CN(CC(=O)Nc1ccc(S(=O)(=O)N2CCCC2)cc1)Cc1ccc(Cl)cc1Cl	0	0	0	0	0	-	-	-	-
Cc1ccccc1-c1cc(-c2ccccc2O)n[nH]1	0	24.2	0	0	10.6	0	0	0	10.0
CC(C)(C)OC(=O)[C@H](Cc1ccccc1)NC(=O)c1nc[nH]c1C(=O)NCc1ccccc1	0	24.6	0	0	11.5	0	0	31.0	16.7
CCOC(=O)Cc1csc(NC(=O)c2cc(C)on2)n1	0	0	0	0	0	-	-	-	-
CC(C)C[C@H](NC(=O)c1nc[nH]c1C(=O)NCCCCCNC(=O)OC(C)(C)C)C(=O)OC(C)(C)C	0	23	0	0	9.8	0	0	35	15
COc1ccc(C2/C(=C(\O)c3ccc4c(c3)OCCO4)C(=O)C(=O)N2Cc2cccnc2)cc1OC (stereo not given)	0	0	0	0	0	-	-	-	-
Cc1ccc(NC(=O)COc2ccccc2C(=O)Nc2ccccc2)cc1Cl	0	0	0	0	0	-	-	-	-
Cc1nc2ccc(NC(=O)c3ccc(S(=O)(=O)N(C)c4ccccc4)cc3)cc2s1	0	29	0	0	16	0	0	0	13
COc1ccc(CCN2C(=O)c3[nH]nc(-c4ccccc4O)c3C2c2cccc(O)c2)cc1OC (stereo not given)	0	30	0	0	9.1	0	0	33	14
Cc1cccc(C(=O)NNC(=O)CCCCC(=O)NNC(=O)c2cccc(C)c2)c1	0	0	0	0	0	-	-	-	-
COc1ccc(C(=O)CC(Nc2ccc([N+](=O)[O-])cc2)c2ccc(Cl)cc2)cc1 (stereo not given)	0	22	11	0	13	0	0	38	18
C=CCOc1ccccc1/C=N/O	0	0	0	0	0	-	-	-	-
CC(C)(C)OC(=O)NCc1ccc(CNC(=O)c2[nH]cnc2C(=O)N[C@@H](Cc2ccccc2)C(=O)OC(C)(C)C)cc1	0	41.7	0	0	14.3	0	0	55.7	27.0
COc1ccc(CN([C@H](CO)CC(C)C)S(=O)(=O)N(Cc2ccccc2)[C@H](CO)CC(C)C)cc1	0	43	0	0	23	0	0	63	35
CC(C)(C)NS(=O)(=O)c1ccc(NC(=O)C(Sc2ccccc2)c2ccccc2)cc1 (stereo not given)	0	41	23	0	19	0	0	44	22
COCCOC(=O)c1c(C)oc2ccc(NS(=O)(=O)c3cccs3)cc12	0	0	0	0	0	-	-	-	-
O=C(NC(Cc1c[nH]c2ccccc12)C(=O)NCCCN1CCOCC1)c1cccs1 (stereo not given)	0	0	0	0	0	-	-	-	-
CCc1nc2c(OCCC3CCCCC3)cccn2c1N(C)C(=O)c1ccc(C)cc1	0	29	-	0	15	0	0	0	0
SMILES	aDG glyco up	ADAM10 inh	NR3A LBD binder	FAS-TE inh	ADAM17 inh	ADAM10 confirm	ADAM17 counter	ADAM10 counter	ADAM17 confirm
Cc1ccc(Nc2nc(-c3cccnc3)cs2)cc1C	0	0	0	0	0	-	-	-	-
COc1ccc(C2C3C(=O)N(Cc4ccccc4)C(=O)C3ON2c2ccccc2)c(OC)c1OC (stereo not given)	0	21	0	0	11	0	0	32	17
O=C(CCc1c[nH]c2ccccc12)OCc1ccc(Br)cc1	0	23	0	0	12	0	0	0	11
Nc1ccccc1Nc1nc2ccccc2[nH]1	0	0	0	0	0	-	-	-	-
O=C(N/N=C/c1coc2ccccc2c1=O)c1cccc([N+](=O)[O-])c1	0	0	0	0	0	-	-	-	-
O=C(O)c1ccc(N=NNc2cccc([N+](=O)[O-])c2)cc1	0	0	0	0	0	-	-	-	-
O=C(CNC(=O)c1cccc(Cl)c1)NCC(c1cccs1)N1CCOCC1 (stereo not given)	0	0	0	0	0	-	-	-	-
O=C1CCCc2c1[nH]c1ccccc21	0	0	0	0	0	-	-	-	-
OC(c1ccc(Cl)c(F)c1)c1ncc(-c2ccc(Oc3ccccc3)cc2)[nH]1 (stereo not given)	0	0	-	0	0	-	-	-	-
COc1cc(NC(=O)CSc2nc3[nH]ncc3c(=O)n2-c2ccc(Cl)cc2)cc(OC)c1	0	31	13	0	12	0	0	26	13
Cc1cc(OCC(=O)NNC(=O)c2cccs2)ccc1Br	0	0	0	0	0	-	-	-	-
O=C(CSc1nc(Nc2ccccc2)nc(N2CCOCC2)n1)Nc1ccccc1Cl	0	0	0	0	0	-	-	-	-
O=C(c1cccs1)N1N=C(c2ccccc2)CC1c1ccc(O)cc1 (stereo not given)	0	27	0	0	16	0	0	30	21
COc1cc(NC(=O)NC2CCCCN(Cc3ccc(Cl)cc3)C2=O)cc(OC)c1 (stereo not given)	-	0	-	-	0	-	-	-	-
